# In all, about 69,000 compounds went through this assay and about 420 (0.61%) showed an effect of 50% or more. The sample holds strong results, similar compounds and a random draw of the others, so the mix is not that of the screen.
# Target: T1, Histidine--tRNA ligase (Leishmania infantum) (UniProt A4I591)
# T1 sequence (whole entry): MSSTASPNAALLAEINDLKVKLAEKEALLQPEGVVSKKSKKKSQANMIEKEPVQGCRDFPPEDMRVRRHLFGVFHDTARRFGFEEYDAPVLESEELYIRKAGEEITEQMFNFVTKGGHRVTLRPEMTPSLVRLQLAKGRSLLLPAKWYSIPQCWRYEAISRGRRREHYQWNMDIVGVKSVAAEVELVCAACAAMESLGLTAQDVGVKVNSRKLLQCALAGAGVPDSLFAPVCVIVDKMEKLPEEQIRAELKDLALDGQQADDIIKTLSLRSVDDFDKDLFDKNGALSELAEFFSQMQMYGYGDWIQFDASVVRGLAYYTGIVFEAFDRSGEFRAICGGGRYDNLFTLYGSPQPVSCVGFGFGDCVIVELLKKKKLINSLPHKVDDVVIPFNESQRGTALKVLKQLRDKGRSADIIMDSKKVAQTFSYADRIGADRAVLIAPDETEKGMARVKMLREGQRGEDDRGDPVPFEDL
# Assay: Leishmania infantum Histidine tRNA synthetase (LdHisRS)
# Format: functional
# Design: scale not given: in the data most compounds retested in dose-response had high values
# Conditions: 30 µM
row,Compound,Percent Effect [%]
1,CN(C)C[C@H]1OC[C@@H]2CCN(C(=O)Cc3cccs3)C[C@@H]21,7.89
2,Cn1cc(C(=O)N2CCN(Cc3cscn3)CC2)ccc1=O,15.3
3,CN(Cc1ccco1)[C@@H]1CN(Cc2cccs2)C[C@@H]2CCCO[C@@H]21,5.46
4,O=C([C@@H]1CC[C@@H]2[C@@H](CCN2CCOCc2ccccc2)O1)N1CCCC1,16
5,COC(=O)[C@@H](NC(=O)c1coc(COc2cccc(F)c2)n1)C(C)C,6.58
6,COCCN1CCN(Cc2ccc(C(C)=O)cc2)[C@H]2CS(=O)(=O)C[C@H]21,22.2
7,COc1ccc(C(NCc2ccc(C#N)cc2)C2CC2)cc1 (stereo unspecified),29.1
8,CC(C)C(C)NC(=O)Nc1cccn(C)c1=O (stereo unspecified),63.4
9,CCCn1nc2c(cc1=O)CN(C(C)C(=O)Nc1nccs1)CC2 (stereo unspecified),17.9
10,CNc1nc2c(s1)C(c1ccc(Cl)cc1Cl)CC(=O)N2 (stereo unspecified),62.5
11,O=C(Nc1cccn(Cc2ccc(F)cc2)c1=O)c1cnc[nH]1,27.4
12,COc1ccnc(N2C[C@@H]3CC[C@H](C2)N(CC2CCC2)C3=O)n1,19.4
13,CN(C)CCO[C@H]1CN(C(=O)c2cccs2)[C@@H]2COC[C@H]12,10.9
14,Cc1nc(C(=O)N2C[C@@H]3CN(S(C)(=O)=O)CCO[C@@H]3C2)cs1,8.77
15,O=C(c1cc(-c2ccco2)cs1)N1CCCC1,55
16,CC(C)[C@H](NS(C)(=O)=O)C(=O)NCc1cc(-c2ccco2)n[nH]1,54.3
17,Cc1ccc(F)cc1CC(=O)N1CC[C@@]2(O)CCNC[C@H]2C1,4.92
18,Cc1ccc(CN2CCC[C@@H]3CN(C(=O)c4ccco4)C[C@@H]32)o1,15.5
19,O=C([C@@H]1C[C@@H]2CCN(Cc3ccoc3)C[C@H]2O1)N1CCCC1,2.73
20,COc1ccc(F)c(F)c1CN1CC(=O)N(c2ccccc2C)CC1C (stereo unspecified),53
21,CNc1nc2c(s1)C(c1cccc(Cl)c1Cl)CC(=O)N2 (stereo unspecified),42.5
22,Cc1nnc(N2C[C@H](C(=O)NCc3ccco3)[C@@H]3CCO[C@@H]3C2)s1,16.8

row,Compound,Percent Effect [%]
1,Cc1ccc(CN2CC[C@@H]3OCCN(S(C)(=O)=O)[C@H]3CC2)s1,7.55
2,Cc1cc(N2CCC(Cc3ccccc3)CC2)nc(-c2ccncc2)n1,62.5
3,CNC(=O)[C@@H]1COC[C@H]2CN(C(=O)c3ccc(C)c(F)c3)C[C@H]21,12.3
4,O=C(Cc1ccncc1)N1C[C@@H]2CC[C@H](C1)N(Cc1ccccc1)C2=O,6.56
5,O=C1NC[C@@]2(C(=O)O)CN(Cc3ccc(Oc4ccccc4)cc3)C[C@@H]12,12.1
6,Cn1cccc1C(=O)N1CCO[C@@H]2CN(Cc3ccco3)C[C@@H]2C1,11.8
7,COCCCN1CCc2cncnc2C1,50.6
8,CC(=O)N(Cc1noc(C)n1)C1CCN(Cc2ccccc2C#N)C1 (stereo unspecified),2.7
9,Cc1nc(C(=O)N2CCN(S(C)(=O)=O)[C@@H]3CS(=O)(=O)C[C@@H]32)cs1,18.7
10,Cc1nc(CN2CCO[C@@H]3CN(C(=O)CC4CC4)CC[C@@H]3C2)cs1,12.7
11,Cc1cc(N2CCOCC2)ccc1NC(C)c1nc(C(C)(C)C)no1 (stereo unspecified),28.3
12,CCS(=O)(=O)c1cccc(C(=O)Nc2cccc3c2C(=O)N(C)C3=O)c1,21.5
13,Cn1cccc(NC(=O)NCCOCc2ccccc2)c1=O,22
14,Cc1noc(C)c1CN1CCc2nn(C(C)C)c(=O)cc2C1,53
15,Cc1cccc(CN2CCS(=O)(=O)[C@@H]3CCN(C(=O)C4CC4)CC[C@@H]32)n1,5.26
16,O=C(N[C@@H]1CN(c2ncccn2)[C@@H]2CCCO[C@@H]21)c1cnccn1,18.9
17,Cc1n[nH]c(SCC(=O)N2C[C@H]3CC[C@@H]2CN(c2ncccn2)C3)n1,9.38
18,Cn1nc2c(cc1=O)CN(CC(=O)Nc1cc(C(C)(C)C)no1)CC2,112
19,O=C1N(c2cccc(F)c2)Cc2nc(=O)n(Cc3ccc(Cl)cc3)n21,9.78
20,COC[C@@]12CCO[C@@H]1CCN(Cc1ccc(C)s1)C2,-2
21,CCCn1nc2c(cc1=O)CN(Cc1nc(C)c3ccccc3n1)CC2,27.1
22,COc1cccc(-c2n[nH]c3c2CN(C(=O)c2ccncc2)CC3)c1,0

row,Compound,Percent Effect [%]
1,Cc1n[nH]c(CN2CCN(Cc3ccccc3)[C@@H]3CS(=O)(=O)C[C@@H]32)n1,32
2,Cc1noc(C)c1C(=O)N1C[C@@H]2CCCO[C@@H]2[C@H](N(C)C)C1,7.96
3,CNC(=O)[C@H]1C[C@@H]2CN(C(=O)c3ccco3)C[C@@H]2N1S(C)(=O)=O,17
4,Cn1ccc2c(-c3cc(N4CCCCC4)ncn3)ccnc21,54.8
5,O=C(c1ccncc1)N1C[C@@H]2CCN(c3cccnc3)C[C@@H]2C1,23.5
6,CC(C)Cn1cncc1CNC(=O)c1cccc(CC2CCNCC2)c1,25.6
7,O=C1CC(c2ccc(C(=O)O)cc2)c2ncn(-c3cccc(F)c3)c2N1 (stereo unspecified),46.6
8,COc1ccccc1C1CC(=O)Nc2nc(N3CCCCC3)sc21 (stereo unspecified),118
9,Cn1cccc(NC(=O)NCc2cccc(CO)c2)c1=O,55
10,CC(C)=CCN1C[C@H]2CC[C@@H]1CN(C(=O)CCc1n[nH]c(C)n1)C2,-42.5
11,Cc1nc(-c2ccc(CC(=O)N3CCN(C(=O)C(C)C)CC3)cc2)cs1,63.6
12,CCn1cc(CNc2ccc(Br)c(OC)c2)cn1,16.9
13,O=C(c1cncc(N2CCC3(CCNCC3)CC2)n1)N1CCCC1,18.4
14,O=C([C@H]1COC[C@H]2CN(c3ncc(F)cn3)C[C@H]21)N1CCOCC1,1.71
15,CC(C)N1c2sc(-c3ccsc3)nc2CC1C(=O)NC1CC1 (stereo unspecified),30
16,Cc1noc([C@H]2C[C@H]3OCC[C@H]3N(S(C)(=O)=O)C2)n1,-20.2
17,CCC[C@@H]1CN(C(=O)c2ccccc2C(C)=O)C[C@H]1N(C)C,8.57
18,O=C(c1ccco1)N1CCO[C@@H]2CN(c3ccccc3)CC[C@@H]2C1,32
19,COc1ccc(CNC(=O)Nc2ccc(CN3CCOC3=O)cc2)cc1,15.2
20,O=S(=O)(CCCn1cncn1)Cc1ccccc1Cl,19.7
21,O=C(Cc1ccco1)N1C[C@H]2CCC[C@@]2(COCC2CC2)C1,20
22,CN1CCO[C@@H]2CN(C(=O)NCc3ccccc3)CC[C@@H]2C1,4.54

row,Compound,Percent Effect [%]
1,COc1ccsc1C(=O)Nc1cc(Br)c(=O)n(C)c1,109
2,COCC(=O)N1CC[C@H]2C[C@@H](c3nnc(C4CC4)o3)O[C@@H]2C1,18.9
3,O=C(C1CCOCC1)N1CCO[C@H]2[C@H](Oc3cccnc3)CC[C@@H]21,9.68
4,Cc1ccc(N2CCCC(N(C)c3nn4cc(C)nc4s3)C2)nn1 (stereo unspecified),15.9
5,O=C(C1CCCCC1)N1C[C@@H]2CCN(c3cnccn3)C[C@@H]2C1,46.8
6,COc1cccc(CNc2nc(C)cc(C)n2)c1OC,21.9
7,COCCOc1ncccc1NCc1nc2ccccc2n1C,15.7
8,CC(c1ccccc1)N1Cc2nc(N(C)C)ncc2C1=O (stereo unspecified),3.54
9,O=C1CC[C@]2(CC[C@@H](NCc3ccsc3)CC2)N1Cc1ccccc1,25
10,CC(C)NC(=O)[C@@H]1CCO[C@@H]2CCN(c3ncccn3)C[C@@H]21,11.1
11,Cn1ccnc1CN1CCN(c2ncnc3ccsc23)CC1,11
12,Cc1ccc(-c2noc(CN3CCc4cncnc4C3)n2)cc1,25.7
13,Cc1ncsc1CN1CC[C@H]2OCC[C@@]2(C(=O)NC(C)C)C1,-0.971
14,CN(Cc1ccc2c(c1)OCO2)C(=O)c1ccc(=O)n(C)c1,5.33
15,Cc1cc(CN2CCc3nn(C(C)C)c(=O)cc3C2)no1,26.9
16,CC(=O)c1c(C)nn(CC(=O)Nc2ccc(F)cc2)c1C,15.7
17,COCCN1CCCn2cnc(CN(C)C(C)C)c2C1,30
18,Cc1nc([C@@H]2C[C@H]3CN(Cc4scnc4C)C[C@H]3O2)no1,17.1
19,O=C(NC1CCC1)[C@@H]1CCO[C@@H]2CCN(CCc3ccccc3)C[C@H]21,15.4
20,COc1cc(CNCCc2cnn(C)c2)cc2c1OCCO2,24.8
21,CCn1nc2c(cc1=O)CN(Cc1nc(-c3cccs3)no1)CC2,25.9
22,O=C(NCc1ccco1)[C@H]1CC[C@@H]2[C@@H](CCN2Cc2cccnc2)O1,23.3

row,Compound,Percent Effect [%]
1,Cc1cc(C(=O)Nc2cccn(Cc3ccc(F)cc3)c2=O)on1,84.1
2,COc1ccsc1C(=O)Nc1cc(Cl)c(=O)n(C)c1,103
3,Cc1cccc(N(CCC(N)=O)C(=O)c2cnccn2)c1,5
4,CNC(=O)CN1CC[C@H]2CN(C(=O)c3ccc(C)cc3)C[C@H]2C1,9.72
5,O=C(Cc1cccc(F)c1)N1C[C@H]2CN(Cc3cccnc3)C[C@H]2C1,3.85
6,O=C(C1=CCCC1)N1C[C@H]2CCC[C@@]2(COCc2ccncc2)C1,25.7
7,CCCn1nc2c(cc1=O)CN(CCN1CCCC1=O)CC2,23.7
8,O=C(NCc1cccnc1N1CCc2ccccc2C1)c1cc(=O)[nH][nH]1,50
9,Cc1cccnc1[C@H](C)Nc1nc(-c2cccnc2)nc2c1CNC2,54.3
10,Cc1csc(N2CCN(C(=O)c3ccc(C)s3)CC2)n1,11.4
11,CCn1nnc2c1C(COC)CN(Cc1ccco1)C2 (stereo unspecified),52.8
12,CCC1CN(CCC(=O)N(C)C)CCN1CCOC (stereo unspecified),50
13,COc1ccc(CNC(=O)c2ccc(=O)n(C)c2)cc1C,-2.08
14,CCCN1CCC(NC(=O)Nc2ccc(OC)c(OC)c2)CC1,1.33
15,CN1C[C@@H]2CN(C(=O)NCc3cccc(F)c3)CCC[C@]2(C(=O)O)C1,6
16,O=C(c1ccco1)N1CCO[C@@H]2CN(c3ccccn3)CC[C@@H]2C1,17.5
17,O=C(c1ncccn1)N1C[C@@H]2COC[C@]2(c2nnc(C3CC3)o2)C1,20.6
18,O=C1CC(c2ccccc2F)c2c(n3ccsc3nc2=O)N1 (stereo unspecified),11.7

# — ChEMBL document CHEMBL3988442, “University of Dundee, Small-Polar-MMV Screening Library” (2021)
